Data published in the supplement of paper PMC9492666.
Structures can show the parent of a compound that is named as a salt.

What was measured:
HCC1937 = test: relative cell viability, compound alone, vs DMSO (fraction of DMSO control); higher = less growth inhibition; conditions: 72 h
MDA-MB-231 = test: as above; conditions: 72 h
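Further: viability read out with the CCK-8 kit in 96-well plates, screening a set of 303 compounds acting on lipid metabolism targets.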

SMILES	relative cell viability (HCC1937)	relative cell viability (MDA-MB-231)
CCCCCCCCCCC[C@@H](C[C@@H]1OC(=O)[C@H]1CCCCCC)OC(=O)[C@H](CC(C)C)NC=O [Orlistat]	0.977	0.809
COc1ccc(-c2coc3cc(OC)ccc3c2=O)cc1 [4',7-Dimethoxyisoflavone]	0.486	0.693
COc1ccc2[nH]cc(CCNC(C)=O)c2c1 [Melatonine]	0.76	0.783
COc1c(/C=C/C(=O)c2ccc(O)cc2)ccc(O)c1CC=C(C)C	1.06	0.885
C[C@H](CCCC(C)(C)O)[C@H]1CC[C@H]2[C@@H]3CC=C4C[C@@H](O)CC[C@]4(C)[C@H]3CC[C@]12C [25-Hydroxycholesterol]	0.982	0.89
COc1ccc(Nc2ccn(-c3ccccc3)n2)cc1	0.868	1
COc1cc(C(C)=O)ccc1O [Acetovanillone]	0.833	0.891
O=C(Nc1cccnn1)N1CCC(=Cc2cccc(Oc3ccc(C(F)(F)F)cn3)c2)CC1	1.15	0.987
Cc1cc(N2C[C@@H](C)N[C@@H](C)C2)ncc1-c1ccc(-c2nc3c(ccn3C)c(=O)[nH]2)cc1	0.855	1.05
COc1ccc(/C=C/c2cc(O)cc(O[C@@H]3O[C@H](CO)[C@@H](O)[C@H](O)[C@H]3O)c2)cc1 [Deoxyrhapontin]	0.932	0.995
CCOC(=O)C(C)(C)Oc1ccc(Cl)cc1 [Clofibrate]	1.15	0.9
Cc1nc2ccc(C(=O)N3CCC4(CC3)CC(=O)c3c(cnn3C(C)C)C4)cc2[nH]1	0.71	0.859
C[C@H](CCOc1cccc(CC(=O)O)c1)N(Cc1cccc(C(F)(F)F)c1Cl)CC(c1ccccc1)c1ccccc1 [RGX-104 free Acid]	0.613	0.863
CC1=C(C)C(=O)C(C(CCCCCC(=O)O)c2ccccc2)=C(C)C1=O (stereo unspecified) [Seratrodast]	1.37	0.809
CC1CC(OC(=O)C(O)c2ccccc2)CC(C)(C)C1 (stereo unspecified) [Cyclandelate]	1.21	0.825
NC(N)=N/N=C/c1cccc(Cl)c1Cl [Raphin1 acetate]	1.01	0.822
C[C@@H](Nc1nc(N[C@H](C)C(F)(F)F)nc(-c2cccc(Cl)n2)n1)C(F)(F)F [Vorasidenib]	0.708	0.914
Cn1c2cc([S+](C)[O-])sc2c2cnn(Cc3cccc(N)c3)c(=O)c21 (stereo unspecified)	0.688	0.96
O=c1c(-c2ccc(O)cc2)coc2cc(O)ccc12 [Daidzein]	1.13	0.863
O=C(O)c1cccc(N=Nc2c(O)[nH]c3ccc(S(=O)(=O)NCc4ccc(F)cc4)cc23)c1	0.885	0.938
O=C(NNc1ccccc1)c1ccncc1 [PluriSln 1]	0.925	0.814
CC(C)(C)c1ccc(-c2nc3ccccc3[nH]2)cc1	0.728	0.612
Cc1cc(=O)oc2c(O)c(O)ccc12 [7,8-Dihydroxy-4-methylcoumarin]	0.911	1.02

SMILES	relative cell viability (HCC1937)	relative cell viability (MDA-MB-231)
CC(C)(Oc1ccc(C(=O)c2ccc(Cl)cc2)cc1)C(=O)O [Choline Fenofibrate]	0.928	1.07
CC1(C)CC[C@]2(C(=O)O[C@@H]3O[C@H](CO)[C@@H](O)[C@H](O)[C@H]3O)CC[C@]3(C)C(=CC[C@@H]4[C@@]5(C)CC[C@H](O[C@@H]6O[C@H](C(=O)O)[C@@H](O)[C@H](O)[C@H]6O[C@@H]6O[C@H](CO)[C@@H](O)[C@H](O)[C@H]6O)C(C)(C)[C@@H]5CC[C@]43C)[C@@H]2C1 [Ginsenoside Ro]	1.02	0.9
O=C(Nc1ccc(C(O)(C(F)(F)F)C(F)(F)F)cc1)c1ccccc1Cl	1.05	1.01
CCCCCCCCCCCCCCOc1ccc(C(=O)O)o1	1.07	1
O=C(c1ccc(NS(=O)(=O)c2cccc3cccnc23)cc1)N1CCN(CC2CC2)CC1 [Mitapivat]	0.95	0.935
CN(CCOc1ccc(CC2SC(=O)NC2=O)cc1)c1ccccn1 (stereo unspecified) [Rosiglitazone HCl]	0.781	0.947
CC1(C)CC[C@]2(C(=O)O[C@@H]3O[C@H](CO)[C@@H](O)[C@H](O)[C@H]3O)CC[C@]3(C)C(=CC[C@@H]4[C@@]5(C)CC[C@H](O[C@@H]6O[C@H](C(=O)O)[C@@H](O)[C@H](O)[C@H]6O)C(C)(C)[C@@H]5CC[C@]43C)[C@@H]2C1 [Chikusetsusaponin IVa]	1.02	0.966
O=c1cc(-c2ccc(O)c(-c3c(O)cc(O)c4c(=O)cc(-c5ccc(O)cc5)oc34)c2)oc2cc(O)cc(O)c12 [Amentoflavone]	0.782	0.812
CC(C)OC(=O)C(C(=O)OC(C)C)=C1SC=CS1 [Malotilate]	0.686	0.828
CC(C)(Oc1ccc(C2CC2(Cl)Cl)cc1)C(=O)O (stereo unspecified) [Ciprofibrate]	1.15	0.937
C=C(C)[C@@H]1CCC2=CC(=O)C[C@@H](C)[C@]2(C)C1 [Nootkatone]	0.882	1.02
Cc1cnc(C(=O)NCCc2ccc(S(=O)(=O)NC(=O)NC3CCCCC3)cc2)cn1 [Glipizide]	0.679	0.817
O=C(O)c1cc(F)c2nc(N3[C@@H]4CC[C@H]3C[C@@H](OCc3c(-c5ccccc5OC(F)(F)F)noc3C3CC3)C4)sc2c1 [Tropifexor]	1.05	0.971
N#Cc1ccc(Oc2cccc(NC(=O)Nc3ccc(Cl)c(C(F)(F)F)c3)c2)cc1	0.1	0.276
CCN(CC)CCN(Cc1ccc(-c2ccc(C(F)(F)F)cc2)cc1)C(=O)Cn1c(SCc2ccc(F)cc2)nc(=O)c2c1CCC2 [Darapladib]	0.0924	0.22
Nc1ccc(O)c(C(=O)O)c1 [Mesalamine]	1.17	0.914
CC[C@@H]1/C=C(\C)C[C@H](C)C[C@H](OC)[C@H]2O[C@@](O)(C(=O)C(=O)N3CCCC[C@H]3C(=O)O[C@H](/C(C)=C/[C@@H]3CC[C@@H](O)[C@H](OC)C3)[C@H](C)[C@@H](O)CC1=O)[C@H](C)C[C@@H]2OC [Ascomycin]	0.185	0.236
COc1cc(O)c2c(c1)O[C@H](c1ccc(O)cc1)CC2=O [Sakuranetin]	0.627	0.941
NC(=O)c1ncn([C@@H]2O[C@H](CO)[C@@H](O)[C@H]2O)c1N [AICAR (Acadesine)]	0.804	0.892
O=C(O)CN(CC(=O)O)c1ccccc1OCCOc1ccccc1N(CC(=O)O)CC(=O)O	0.633	0.899
COP(=O)(OC)OC(c1ccc(Cl)cc1)P(=O)(OC)OC (stereo unspecified) [Mifobate]	1.18	1.2
O=C(Nc1ccccc1)N1CCN(c2nc(-c3ccccc3)ns2)CC1	0.807	0.821
CC(C)(C)NC(=O)[C@H]1CC[C@H]2[C@@H]3CC[C@H]4NC(=O)C=C[C@]4(C)[C@H]3CC[C@]12C [Finasteride]	1.17	0.934

SMILES	relative cell viability (HCC1937)	relative cell viability (MDA-MB-231)
CC1(C)C[C@H]2C3=CC[C@@H]4[C@@]5(C)CC[C@H](O)[C@@](C)(CO)[C@@H]5CC[C@@]4(C)[C@]3(C)C[C@H](O)[C@@]2(CO)[C@@H](O)[C@@H]1O [Gymnemagenin]	1.13	1.04
COc1cccc(CNc2ccc(S(=O)(=O)Nc3nc4ccccc4s3)cc2)c1O	1.01	0.975
CN(C)C(=N)NC(=N)N [Metformin hydrochloride]	0.98	0.95
N=C(N)NCCC(=O)O [3-Guanidinopropionic Acid]	0.734	0.94
Cc1c(C(=O)Nc2ccc(CO)cc2)nnn1Cc1ccc(Cl)c(Cl)c1	0.975	0.95
CC(=O)N1CCN(c2ccc(OCC3COC(Cn4ccnc4)(c4ccc(Cl)cc4Cl)O3)cc2)CC1 (stereo unspecified) [Ketoconazole]	1.3	0.897
COC(=O)c1cc(Cl)c(O)c(S(=O)(=O)Nc2cc(-c3ccccc3)c(F)cc2F)c1	0.737	0.833
O=c1oc2ccccc2cc1O [3-Hydroxycoumarin]	1.02	1.05
COCCNC(=O)Nc1ccc2nc(-c3cccs3)c(-c3cccs3)nc2c1 [Ac-CoA Synthase Inhibitor1]	0.959	0.91
NC(CO)C(=O)O (racemic) [DL-Serine]	0.683	0.77
CC(C)c1cc(C(C)C)c(CC(=O)NS(=O)(=O)Oc2c(C(C)C)cccc2C(C)C)c(C(C)C)c1 [Avasimibe]	0.707	0.832
CC(C)(O)c1ccccc1CC[C@@H](SCC1(CC(=O)O)CC1)c1cccc(/C=C/c2ccc3ccc(Cl)cc3n2)c1 [Montelukast]	0.789	0.857
CCC(=O)Nc1cccc(Oc2nc(Nc3ccc(N4CCN(C)CC4)cc3OC)ncc2Cl)c1	0.48	0.559
CC(C)[C@H]1CC[C@H](C(=O)N[C@H](Cc2ccccc2)C(=O)O)CC1 [Nateglinide]	0.682	0.869
CC(O)(CC(=O)O)CC(=O)O [Meglutol]	0.748	0.891
COC(=O)CN(c1ccc(CN(c2ccc(OCc3ccc(C)cc3)c(C(=O)OC)c2)S(=O)(=O)Cc2ccccc2)cc1)S(C)(=O)=O	0.894	0.921
CC1=C[C@]2(O)O[C@@]3(CC2=C(C)C)[C@@H](C)CC[C@@H]13 [Curcumenol]	0.868	0.863
CCNC1(C(N)=O)CCN(c2ncnc3c2nc(-c2ccccc2Cl)n3-c2ccc(Cl)cc2)CC1 [Otenabant]	0.906	0.915
Oc1ccc2c(c1)OCO2 [Sesamol]	0.804	0.831
O=c1ccc2cc(O)c(O)cc2o1 [Esculetin]	0.673	0.672
CCN(CC)CCCC(C)Nc1c2ccc(Cl)cc2nc2ccc(OC)cc12 (stereo unspecified) [Quinacrine dihydrochloride]	0.212	0.306
Fc1ccc(-c2c3cccc(C(F)(F)F)c3nn2Cc2ccc(F)cc2Cl)cc1	1.11	0.816
